# Source: PMC7862700, “An all-to-all approach to the identification of sequence-specific readers for epigenetic DNA modifications on cytosine”
# Key:
# Experiment in all cases: DAPPL (digital affinity profiling via proximity ligation, sequencing); 10 mM Tris-HCl pH 7.5, 50 mM NaCl, 1 mM DTT, 4% glycerol, room temperature, 30 min; GST-TFs on glutathione beads, 16-mer random dsDNA library, 0.1% formaldehyde crosslink after washing; high values mean tight binding
# FLI1 = target: T1, FLI1 (Homo sapiens, UniProt Q01543 1-452); details: protein: recombinant; tags: N-terminal GST; dsDNA, one strand shown
# T1 sequence: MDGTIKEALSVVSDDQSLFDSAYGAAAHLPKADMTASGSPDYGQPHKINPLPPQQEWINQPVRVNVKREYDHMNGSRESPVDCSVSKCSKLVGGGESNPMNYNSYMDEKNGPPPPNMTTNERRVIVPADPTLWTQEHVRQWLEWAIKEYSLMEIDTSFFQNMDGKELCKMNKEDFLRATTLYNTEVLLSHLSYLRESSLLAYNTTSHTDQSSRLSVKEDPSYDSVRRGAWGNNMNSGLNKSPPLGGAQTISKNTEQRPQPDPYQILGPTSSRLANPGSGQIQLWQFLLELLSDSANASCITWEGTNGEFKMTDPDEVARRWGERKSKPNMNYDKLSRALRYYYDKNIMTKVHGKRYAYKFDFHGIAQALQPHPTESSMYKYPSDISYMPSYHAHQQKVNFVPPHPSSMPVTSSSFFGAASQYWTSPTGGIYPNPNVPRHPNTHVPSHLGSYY
# Outline: (§1)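 A tag-only sample was pooled with DNA-barcoded human transcription factors that had been expressed in yeast as GST fusions and captured on glutathione beads. The pools were incubated for 30 min at room temperature with 200 nmole of a random double-stranded 16-mer DNA library in Tris/NaCl/DTT/glycerol buffer, then washed, crosslinked with 0.1% formaldehyde, proximity-ligated (BsaI/T4 ligase, 1 h, 37 °C), PCR-amplified and sequenced on an Illumina NextSeq500. Binding signal is each hexamer's read frequency for a factor divided by its frequency for the tag-only sample.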
# ELK1 = target: T2, ELK1 (Homo sapiens, UniProt P19419 1-428); details: protein: recombinant; tags: N-terminal GST; dsDNA, one strand shown
# T2 sequence: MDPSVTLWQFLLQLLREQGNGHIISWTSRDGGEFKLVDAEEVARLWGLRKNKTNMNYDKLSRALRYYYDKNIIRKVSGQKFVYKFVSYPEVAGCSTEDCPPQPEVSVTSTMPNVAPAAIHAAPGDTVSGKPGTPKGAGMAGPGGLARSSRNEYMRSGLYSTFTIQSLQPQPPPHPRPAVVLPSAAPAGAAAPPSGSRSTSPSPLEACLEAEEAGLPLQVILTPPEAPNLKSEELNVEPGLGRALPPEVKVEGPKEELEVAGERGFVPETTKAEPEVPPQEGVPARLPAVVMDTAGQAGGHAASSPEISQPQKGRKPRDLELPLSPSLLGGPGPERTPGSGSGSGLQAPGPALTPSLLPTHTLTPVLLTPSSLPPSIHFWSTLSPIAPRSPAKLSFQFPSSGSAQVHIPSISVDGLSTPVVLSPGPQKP
# Outline: as §1
# GABPA = target: T3, GABPA (Homo sapiens, UniProt Q06546 1-454); details: protein: recombinant; tags: N-terminal GST; dsDNA, one strand shown
# T3 sequence: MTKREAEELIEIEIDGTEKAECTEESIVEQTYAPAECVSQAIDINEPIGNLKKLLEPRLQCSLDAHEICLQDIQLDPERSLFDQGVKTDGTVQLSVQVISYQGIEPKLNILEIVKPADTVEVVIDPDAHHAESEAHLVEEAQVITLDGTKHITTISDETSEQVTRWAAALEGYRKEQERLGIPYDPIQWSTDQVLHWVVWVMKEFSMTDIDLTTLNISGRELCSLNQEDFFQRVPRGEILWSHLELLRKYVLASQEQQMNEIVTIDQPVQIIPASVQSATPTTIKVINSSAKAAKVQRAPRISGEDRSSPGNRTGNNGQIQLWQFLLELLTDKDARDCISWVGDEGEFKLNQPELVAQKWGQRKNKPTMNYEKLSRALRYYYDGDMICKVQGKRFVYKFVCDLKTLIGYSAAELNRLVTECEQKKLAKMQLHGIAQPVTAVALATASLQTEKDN
# Outline: as §1
# ERG = target: T4, ERG (Homo sapiens, UniProt P11308 1-479); details: protein: recombinant; tags: N-terminal GST; dsDNA, one strand shown
# T4 sequence: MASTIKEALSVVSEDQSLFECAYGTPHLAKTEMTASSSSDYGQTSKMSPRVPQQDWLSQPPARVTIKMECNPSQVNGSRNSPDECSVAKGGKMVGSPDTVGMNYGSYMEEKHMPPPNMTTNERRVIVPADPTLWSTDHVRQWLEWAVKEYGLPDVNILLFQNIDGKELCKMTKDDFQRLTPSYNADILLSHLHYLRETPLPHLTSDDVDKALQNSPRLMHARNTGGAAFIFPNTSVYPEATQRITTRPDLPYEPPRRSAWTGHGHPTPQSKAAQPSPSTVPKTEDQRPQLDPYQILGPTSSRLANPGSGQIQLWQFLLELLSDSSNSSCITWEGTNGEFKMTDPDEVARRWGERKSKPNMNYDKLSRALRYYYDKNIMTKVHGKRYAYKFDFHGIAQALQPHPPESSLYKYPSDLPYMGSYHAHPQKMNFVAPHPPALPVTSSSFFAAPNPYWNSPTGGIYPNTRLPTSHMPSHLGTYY
# Outline: as §1
# ELF1 = ELF1 (Homo sapiens, UniProt P32519 1-619); details: protein: recombinant; tags: N-terminal GST; dsDNA, one strand shown
# Sequence of ELF1 (P32519 whole entry): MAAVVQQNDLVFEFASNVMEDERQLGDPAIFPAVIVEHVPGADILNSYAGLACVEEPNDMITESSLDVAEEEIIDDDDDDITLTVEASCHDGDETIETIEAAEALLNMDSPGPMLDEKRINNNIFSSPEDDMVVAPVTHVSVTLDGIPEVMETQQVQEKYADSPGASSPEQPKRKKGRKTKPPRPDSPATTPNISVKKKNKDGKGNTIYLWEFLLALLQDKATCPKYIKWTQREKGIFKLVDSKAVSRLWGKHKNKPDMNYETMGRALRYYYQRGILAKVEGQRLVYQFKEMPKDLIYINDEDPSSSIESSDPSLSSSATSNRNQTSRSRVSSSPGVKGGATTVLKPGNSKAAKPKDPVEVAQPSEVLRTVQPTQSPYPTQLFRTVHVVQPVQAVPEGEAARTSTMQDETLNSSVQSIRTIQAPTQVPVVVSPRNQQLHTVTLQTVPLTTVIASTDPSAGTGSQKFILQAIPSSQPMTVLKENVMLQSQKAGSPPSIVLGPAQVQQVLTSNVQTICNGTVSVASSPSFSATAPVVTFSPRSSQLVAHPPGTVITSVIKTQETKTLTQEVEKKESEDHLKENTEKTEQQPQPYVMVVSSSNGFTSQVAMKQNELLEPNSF
# Outline: as §1
# EHF = target: T5, EHF (Homo sapiens, UniProt Q9NZC4 1-300); details: protein: recombinant; tags: N-terminal GST; dsDNA, one strand shown
# T5 sequence: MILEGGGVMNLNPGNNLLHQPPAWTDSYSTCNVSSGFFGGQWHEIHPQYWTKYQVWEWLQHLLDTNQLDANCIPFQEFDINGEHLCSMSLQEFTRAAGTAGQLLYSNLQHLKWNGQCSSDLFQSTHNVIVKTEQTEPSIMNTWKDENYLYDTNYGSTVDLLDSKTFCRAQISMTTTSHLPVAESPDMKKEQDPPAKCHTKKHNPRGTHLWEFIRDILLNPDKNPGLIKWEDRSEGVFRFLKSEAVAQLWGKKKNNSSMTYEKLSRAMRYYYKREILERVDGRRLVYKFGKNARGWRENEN
# Outline: as §1
# SPI1 = SPI1 (Homo sapiens, UniProt P17947 1-270); details: protein: recombinant; tags: N-terminal GST; dsDNA, one strand shown
# Outline: as §1
# SPIB = SPIB (Homo sapiens, UniProt Q01892 1-262); details: protein: recombinant; tags: N-terminal GST; dsDNA, one strand shown
# Sequence of SPIB (Q01892 whole entry): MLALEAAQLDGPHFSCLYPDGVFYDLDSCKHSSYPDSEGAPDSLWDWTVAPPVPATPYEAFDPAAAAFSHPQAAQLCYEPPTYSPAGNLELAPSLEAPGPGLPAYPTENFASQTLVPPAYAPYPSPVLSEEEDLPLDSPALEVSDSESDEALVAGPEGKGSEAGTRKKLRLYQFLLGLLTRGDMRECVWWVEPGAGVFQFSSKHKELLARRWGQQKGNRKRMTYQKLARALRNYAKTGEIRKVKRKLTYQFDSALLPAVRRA
# Outline: as §1
# ELK3 = target: T6, ELK3 (Homo sapiens, UniProt P41970 1-407); details: protein: recombinant; tags: N-terminal GST; dsDNA, one strand shown
# T6 sequence: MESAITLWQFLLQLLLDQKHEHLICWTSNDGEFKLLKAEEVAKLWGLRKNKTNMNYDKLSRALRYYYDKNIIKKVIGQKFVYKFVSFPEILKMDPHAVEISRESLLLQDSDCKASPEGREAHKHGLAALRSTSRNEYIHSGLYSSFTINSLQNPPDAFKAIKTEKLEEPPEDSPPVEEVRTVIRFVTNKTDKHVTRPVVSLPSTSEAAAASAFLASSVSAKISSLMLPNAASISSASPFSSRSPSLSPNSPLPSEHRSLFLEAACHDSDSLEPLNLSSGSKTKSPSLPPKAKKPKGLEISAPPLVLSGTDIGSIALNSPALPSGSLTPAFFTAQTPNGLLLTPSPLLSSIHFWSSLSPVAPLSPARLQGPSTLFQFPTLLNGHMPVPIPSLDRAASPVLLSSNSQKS
# Outline: as §1
# FEV = target: T7, FEV (Homo sapiens, UniProt Q99581 1-238); details: protein: recombinant; tags: N-terminal GST; dsDNA, one strand shown
# T7 sequence: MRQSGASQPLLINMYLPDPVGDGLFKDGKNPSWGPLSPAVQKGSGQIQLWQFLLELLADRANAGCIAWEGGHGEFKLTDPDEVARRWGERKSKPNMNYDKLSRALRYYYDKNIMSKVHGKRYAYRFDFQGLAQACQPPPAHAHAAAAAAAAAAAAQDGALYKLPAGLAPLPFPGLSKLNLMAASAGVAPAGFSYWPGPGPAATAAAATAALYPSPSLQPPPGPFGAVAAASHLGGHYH
# Outline: as §1
# ETV5 = ETV5 (Homo sapiens, UniProt P41161 1-510); details: protein: recombinant; tags: N-terminal GST; dsDNA, one strand shown
# Sequence of ETV5 (P41161 whole entry): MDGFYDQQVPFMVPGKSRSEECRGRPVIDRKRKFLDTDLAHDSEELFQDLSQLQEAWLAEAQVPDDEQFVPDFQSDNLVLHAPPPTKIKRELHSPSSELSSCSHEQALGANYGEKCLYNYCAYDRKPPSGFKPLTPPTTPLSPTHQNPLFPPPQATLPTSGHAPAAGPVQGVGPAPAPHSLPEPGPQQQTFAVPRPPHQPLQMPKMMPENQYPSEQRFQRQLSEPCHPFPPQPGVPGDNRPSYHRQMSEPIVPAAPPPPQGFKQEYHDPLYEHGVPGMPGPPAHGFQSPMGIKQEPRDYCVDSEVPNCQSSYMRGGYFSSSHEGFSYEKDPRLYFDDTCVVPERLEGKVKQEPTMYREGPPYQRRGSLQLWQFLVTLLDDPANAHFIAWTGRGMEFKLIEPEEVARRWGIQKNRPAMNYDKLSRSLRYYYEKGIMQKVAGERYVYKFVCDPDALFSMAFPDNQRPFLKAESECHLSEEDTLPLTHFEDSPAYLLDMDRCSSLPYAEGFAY
# Outline: as §1
# HSF1 = HSF1 (Homo sapiens, UniProt Q00613 1-529); details: protein: recombinant; tags: N-terminal GST; chain copies: 3; dsDNA, one strand shown
# Sequence of HSF1 (Q00613 whole entry): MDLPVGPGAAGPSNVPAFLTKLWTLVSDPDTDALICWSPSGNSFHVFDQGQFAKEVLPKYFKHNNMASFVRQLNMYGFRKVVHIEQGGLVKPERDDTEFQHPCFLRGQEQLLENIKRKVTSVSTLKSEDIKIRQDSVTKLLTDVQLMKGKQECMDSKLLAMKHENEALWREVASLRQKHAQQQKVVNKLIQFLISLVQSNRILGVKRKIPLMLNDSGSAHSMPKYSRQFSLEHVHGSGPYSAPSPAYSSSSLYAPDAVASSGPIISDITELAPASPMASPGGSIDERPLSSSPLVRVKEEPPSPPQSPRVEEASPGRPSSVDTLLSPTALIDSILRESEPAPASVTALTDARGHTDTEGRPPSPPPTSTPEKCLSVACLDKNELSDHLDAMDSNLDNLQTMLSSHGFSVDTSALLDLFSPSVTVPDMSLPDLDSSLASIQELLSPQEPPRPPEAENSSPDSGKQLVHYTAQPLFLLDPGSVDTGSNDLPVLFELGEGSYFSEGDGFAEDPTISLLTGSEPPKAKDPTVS
# Outline: as §1
# SPIC = target: T8, SPIC (Homo sapiens, UniProt Q8N5J4 1-248); details: protein: recombinant; tags: N-terminal GST; dsDNA, one strand shown
# T8 sequence: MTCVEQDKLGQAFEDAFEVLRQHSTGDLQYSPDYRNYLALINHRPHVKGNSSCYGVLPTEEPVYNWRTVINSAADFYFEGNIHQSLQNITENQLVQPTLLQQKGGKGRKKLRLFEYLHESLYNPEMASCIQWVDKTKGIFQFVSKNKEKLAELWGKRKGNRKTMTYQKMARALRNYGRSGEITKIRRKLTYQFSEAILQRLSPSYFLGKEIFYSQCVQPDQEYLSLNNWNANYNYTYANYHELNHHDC
# Outline: as §1
# ELF4 = ELF4 (Homo sapiens, UniProt Q99607 1-663); details: protein: recombinant; tags: N-terminal GST; dsDNA, one strand shown
# Sequence of ELF4 (Q99607 whole entry): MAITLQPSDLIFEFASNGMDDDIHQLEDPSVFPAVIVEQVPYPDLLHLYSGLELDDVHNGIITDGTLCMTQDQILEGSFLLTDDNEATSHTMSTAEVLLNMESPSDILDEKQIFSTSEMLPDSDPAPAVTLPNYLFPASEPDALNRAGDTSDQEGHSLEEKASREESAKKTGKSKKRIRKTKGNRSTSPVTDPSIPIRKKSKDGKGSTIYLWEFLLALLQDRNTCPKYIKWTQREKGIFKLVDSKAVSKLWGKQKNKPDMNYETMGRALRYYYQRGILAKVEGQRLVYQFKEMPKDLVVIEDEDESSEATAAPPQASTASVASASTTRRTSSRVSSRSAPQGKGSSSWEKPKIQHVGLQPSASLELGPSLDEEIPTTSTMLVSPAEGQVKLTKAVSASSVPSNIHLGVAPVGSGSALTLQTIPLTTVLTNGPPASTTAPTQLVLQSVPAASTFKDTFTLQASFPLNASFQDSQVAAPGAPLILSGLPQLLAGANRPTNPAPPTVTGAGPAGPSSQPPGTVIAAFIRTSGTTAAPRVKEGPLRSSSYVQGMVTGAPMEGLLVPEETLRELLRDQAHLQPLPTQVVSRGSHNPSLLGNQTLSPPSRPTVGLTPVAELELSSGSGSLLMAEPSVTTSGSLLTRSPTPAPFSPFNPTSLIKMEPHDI
# Outline: as §1
# ELK4 = target: T9, ELK4 (Homo sapiens, UniProt P28324-2 1-405); details: protein: recombinant; tags: N-terminal GST; dsDNA, one strand shown
# T9 sequence: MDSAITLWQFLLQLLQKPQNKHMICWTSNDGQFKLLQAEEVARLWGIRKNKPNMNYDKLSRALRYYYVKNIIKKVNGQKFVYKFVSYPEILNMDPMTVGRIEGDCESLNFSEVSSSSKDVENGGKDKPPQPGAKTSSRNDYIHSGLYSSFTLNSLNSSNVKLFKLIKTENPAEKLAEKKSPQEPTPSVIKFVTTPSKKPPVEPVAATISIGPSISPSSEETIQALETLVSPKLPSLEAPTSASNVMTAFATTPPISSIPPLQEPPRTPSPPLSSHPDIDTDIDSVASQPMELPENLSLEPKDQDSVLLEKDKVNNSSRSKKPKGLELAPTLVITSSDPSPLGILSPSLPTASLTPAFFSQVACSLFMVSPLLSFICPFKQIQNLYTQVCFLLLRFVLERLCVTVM
# Outline: as §1
# ETV2 = target: T10, ETV2 (Homo sapiens, UniProt O00321 1-342); details: protein: recombinant; tags: N-terminal GST; dsDNA, one strand shown
# T10 sequence: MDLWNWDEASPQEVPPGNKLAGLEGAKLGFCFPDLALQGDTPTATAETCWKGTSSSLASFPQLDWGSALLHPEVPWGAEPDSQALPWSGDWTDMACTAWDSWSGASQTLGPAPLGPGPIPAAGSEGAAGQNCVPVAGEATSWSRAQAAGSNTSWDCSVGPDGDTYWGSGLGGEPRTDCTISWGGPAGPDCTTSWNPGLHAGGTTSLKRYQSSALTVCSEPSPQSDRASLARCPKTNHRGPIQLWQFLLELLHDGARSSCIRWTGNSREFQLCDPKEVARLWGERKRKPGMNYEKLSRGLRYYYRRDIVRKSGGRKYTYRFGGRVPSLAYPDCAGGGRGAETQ
# Outline: as §1
# ELF3 = target: T11, ELF3 (Homo sapiens, UniProt P78545 1-371); details: protein: recombinant; tags: N-terminal GST; dsDNA, one strand shown
# T11 sequence: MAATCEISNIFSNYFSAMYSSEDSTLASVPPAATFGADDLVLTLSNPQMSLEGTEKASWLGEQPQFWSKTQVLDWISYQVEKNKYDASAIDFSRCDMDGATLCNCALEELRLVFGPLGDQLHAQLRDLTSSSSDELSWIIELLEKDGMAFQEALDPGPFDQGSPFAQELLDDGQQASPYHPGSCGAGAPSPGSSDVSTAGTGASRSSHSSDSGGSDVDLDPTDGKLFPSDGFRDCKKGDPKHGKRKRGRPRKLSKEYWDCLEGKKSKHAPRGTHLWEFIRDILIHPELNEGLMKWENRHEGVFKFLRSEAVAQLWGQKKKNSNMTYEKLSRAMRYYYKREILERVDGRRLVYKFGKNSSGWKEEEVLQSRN
# Outline: as §1
# CRX = CRX (Homo sapiens, UniProt O43186 1-299); details: protein: recombinant; tags: N-terminal GST; dsDNA, one strand shown
# Sequence of CRX (O43186 whole entry): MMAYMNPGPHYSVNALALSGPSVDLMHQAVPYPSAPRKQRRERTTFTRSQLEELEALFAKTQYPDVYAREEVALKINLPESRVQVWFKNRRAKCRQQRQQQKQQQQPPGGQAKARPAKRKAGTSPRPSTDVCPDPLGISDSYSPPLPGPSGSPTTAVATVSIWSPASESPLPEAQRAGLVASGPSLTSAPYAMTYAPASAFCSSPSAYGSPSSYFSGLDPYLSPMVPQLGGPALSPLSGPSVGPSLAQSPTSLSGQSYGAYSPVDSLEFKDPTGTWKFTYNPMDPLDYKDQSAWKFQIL
# Outline: as §1
# ETV1 = ETV1 (Homo sapiens, UniProt P50549 1-477); details: protein: recombinant; tags: N-terminal GST; dsDNA, one strand shown
# Sequence of ETV1 (P50549 whole entry): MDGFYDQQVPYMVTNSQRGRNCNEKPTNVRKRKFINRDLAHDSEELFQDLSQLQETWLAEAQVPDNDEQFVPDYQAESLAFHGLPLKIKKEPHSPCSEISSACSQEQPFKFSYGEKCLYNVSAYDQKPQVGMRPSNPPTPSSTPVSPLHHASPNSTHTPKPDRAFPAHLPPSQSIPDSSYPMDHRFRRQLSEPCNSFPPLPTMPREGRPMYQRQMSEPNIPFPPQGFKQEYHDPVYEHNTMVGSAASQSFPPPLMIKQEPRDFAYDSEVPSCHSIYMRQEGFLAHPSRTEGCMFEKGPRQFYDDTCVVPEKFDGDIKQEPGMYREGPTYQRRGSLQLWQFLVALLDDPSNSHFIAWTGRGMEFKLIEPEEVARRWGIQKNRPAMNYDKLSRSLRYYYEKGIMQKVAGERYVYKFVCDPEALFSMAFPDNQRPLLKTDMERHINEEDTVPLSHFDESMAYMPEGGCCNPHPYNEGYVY
# Outline: as §1
sequence,measurement,setting,value
ACTTTA,binding signal,FLI1,"1.12 fold enrichment (6-mer frequency, TF over GST control)"
same,binding signal,ELK1,"1.26 fold enrichment (6-mer frequency, TF over GST control)"
same,binding signal,GABPA,"1.29 fold enrichment (6-mer frequency, TF over GST control)"
same,binding signal,ERG,"1.17 fold enrichment (6-mer frequency, TF over GST control)"
same,binding signal,ELF1,"1.21 fold enrichment (6-mer frequency, TF over GST control)"
same,binding signal,EHF,"1.2 fold enrichment (6-mer frequency, TF over GST control)"
same,binding signal,SPI1,"1.33 fold enrichment (6-mer frequency, TF over GST control)"
same,binding signal,SPIB,"1.19 fold enrichment (6-mer frequency, TF over GST control)"
same,binding signal,ELK3,"1.22 fold enrichment (6-mer frequency, TF over GST control)"
same,binding signal,FEV,"1.15 fold enrichment (6-mer frequency, TF over GST control)"
same,binding signal,ETV5,"1.21 fold enrichment (6-mer frequency, TF over GST control)"
same,binding signal,HSF1,"1.33 fold enrichment (6-mer frequency, TF over GST control)"
same,binding signal,SPIC,"1.21 fold enrichment (6-mer frequency, TF over GST control)"
same,binding signal,ELF4,"1.23 fold enrichment (6-mer frequency, TF over GST control)"
same,binding signal,ELK4,"1.15 fold enrichment (6-mer frequency, TF over GST control)"
same,binding signal,ETV2,"1.26 fold enrichment (6-mer frequency, TF over GST control)"
same,binding signal,ELF3,"1.23 fold enrichment (6-mer frequency, TF over GST control)"
same,binding signal,CRX,"1.54 fold enrichment (6-mer frequency, TF over GST control)"
same,binding signal,ETV1,"1.21 fold enrichment (6-mer frequency, TF over GST control)"
